Structures are written as SMILES. A number with no mark means an inactive call. Inconclusive results are not listed. Calls of active or inactive are those of the source. Unless noted, calls follow the shape of the dose curve; as a rule, active = well fitted curve in either direction with a large enough effect (not every such curve was filed as active); inconclusive = small, poorly fitted or top-dose-only effect, or another doubt; inactive = flat fitted curve, though single readings scatter.

A short description of assay [1]: AP1 Signaling Pathway (AID 357).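 Also: ME-180 reporter cells stimulated with EGF at its EC50 level; % is scaled to controls: 0 for no effect and ±100 for the full control effect.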 The settings on record: ME-180 AP-1-bla reporter, EGF-induced, beta-lactamase ratio, 5 h; at 17.2 µM (top of the series) unless noted. The procedure, abridged:
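Modulation of EGF-driven AP-1 transcription was assessed with a beta-lactamase reporter in ME-180 cells. Compound and EC50 EGF were co-incubated 5 hours at 37 °C before 2.5-hour CCF4 loading at room temperature and dual-emission reading.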

For assay [2], the target named is Cytochrome P450 1A2 (Homo sapiens) (UniProt P05177). Nature of the assay: p450-cyp1a2 (AID 410; calls by dose curve; also: potency is read from the fitted curve at half-maximal effect). In a few lines: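 20nM CYP1A2, 100uM Luciferin-ME (=Km), 100mM KPO4; cpd 10 min RT; +NADPH regen, 60 min RT; stop/detect 20 min; luminescence. Normalized to furafylline 57 uM = full inhibition.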
Chain of Cytochrome P450 1A2 (Homo sapiens) (P05177 whole entry, looked up): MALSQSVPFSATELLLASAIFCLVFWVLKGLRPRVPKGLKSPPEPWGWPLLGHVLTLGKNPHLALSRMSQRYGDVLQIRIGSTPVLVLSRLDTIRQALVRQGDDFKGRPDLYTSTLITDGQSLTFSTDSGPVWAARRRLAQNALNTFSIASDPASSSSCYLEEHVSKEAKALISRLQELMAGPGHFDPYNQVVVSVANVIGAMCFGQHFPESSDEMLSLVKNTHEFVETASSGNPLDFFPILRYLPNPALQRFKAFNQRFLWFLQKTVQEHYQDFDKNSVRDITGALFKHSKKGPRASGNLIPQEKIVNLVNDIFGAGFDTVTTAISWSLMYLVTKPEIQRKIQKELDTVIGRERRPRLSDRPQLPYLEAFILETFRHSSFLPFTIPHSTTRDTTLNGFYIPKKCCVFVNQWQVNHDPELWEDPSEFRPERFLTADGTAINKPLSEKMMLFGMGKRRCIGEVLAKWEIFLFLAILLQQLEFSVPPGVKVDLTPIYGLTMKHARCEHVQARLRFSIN
Assay [3] in a line: Stat Signaling Pathway (AID 446).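 Also: ME-180 cervical cancer cells given 40 pM IL-6 alongside compound; SIE-controlled beta-lactamase reporter measured as 460/530 nm FRET emission ratio; % is scaled to controls: 0 for no effect and ±100 for the full control effect.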 The settings on record: ME-180 (cervical carcinoma) SIE beta-lactamase reporter, IL-6 stimulated, 5 h; at 17.2 µM (top of the series) unless noted. The procedure, abridged: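 FRET read-out (405 nm excitation, 460/530 nm emission) of a beta-lactamase reporter under a STAT-inducible element in ME-180 cervical carcinoma cells. Cells with compound receive 40 pM IL-6 for 5 h. Values are normalised to AC90 stimulation and AC90 JAK-inhibitor controls.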

Assay [4] addresses 3',5'-cyclic-AMP phosphodiesterase 4B (Homo sapiens) (UniProt Q07343). Put plainly: qHTS Assay for Inhibitors of PDE-IV (AID 607; active = well fitted activation curve with a large enough effect in the main read-out, with a control signal flat, not every such curve was filed as active; also: % of control where 0% means no effect). In a few lines: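 Cell-based read-out of cAMP via a modified cyclic nucleotide-gated channel and membrane potential dye (535/590 nm) in HEK293 cells expressing PDE4 endogenously. Compounds tested up to 22.9 uM final; 100 uM RO 20-1724 reference.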

For assay [5], the target named is Guanine nucleotide-binding protein G(i) subunit alpha-1 (Homo sapiens) (UniProt P63096). Put plainly: qHTS Assay for Inhibitors of RGS12 GoLoco Motif Activity (Green Fluorophore) (AID 879; active = well fitted curve in the direction sought with a large enough effect; an effect the other way counts as inactive or inconclusive;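 also: 0% = labeled peptide with Gαi1 and full inhibition = labeled peptide alone without protein; negative values mean loss of peptide binding seen as reduced polarization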). The procedure, abridged:
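A drop in FITC polarization marked displacement of the FITC-tagged RGS12 GoLoco peptide (10 nM) from Gαi1 (50 nM). Compounds were incubated 10 min at room temperature in Tris pH 7.5 buffer containing 150 mM NaCl, 0.1 mM GDP and 0.05% NP40; unlabeled peptide titration served as control.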
(In general: Quantitative high-throughput screening tests each substance at several concentrations.)

The nature of assay [6]: qHTS Assay for Identification of Small Molecule Agonists for Thrombopoietin (TPO) Signaling Pathway (AID 917; active = well fitted curve in the direction sought with a large enough effect; an effect the other way counts as inactive or inconclusive; also: % is scaled to controls: 0 for no effect and ±100 for the full control effect). The procedure, abridged: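 Cell-based luciferase reporter screen. Mouse Ba/F3 line stably expressing human TPO receptor; IL-3 removed overnight before plating. Co-treatment with compound and EC50 TPO (26 pM), 24 hrs at 37 C, then luminescence.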
The target in assay [7] is Pyruvate kinase (Leishmania mexicana) (UniProt Q27686). Put plainly: qHTS Validation Assay for Inhibitors of Leishmania Mexicana Pyruvate Kinase (AID 945; active = well fitted curve in the direction sought with a large enough effect; an effect the other way counts as inactive or inconclusive;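 also: 0% = DMSO only neutral control wells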). In a few lines: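 Purified LmPYK (E451W mutant, 0.2 nM) was incubated 1 h at room temperature with 0.5 mM PEP and 0.1 mM ADP in 50 mM imidazole pH 7.2, 50 mM KCl, 7 mM MgCl2; ATP formed was read by PKLight luminescence, normalized to DMSO wells.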
Chain of Pyruvate kinase (Leishmania mexicana) (Q27686 2-499 E452W): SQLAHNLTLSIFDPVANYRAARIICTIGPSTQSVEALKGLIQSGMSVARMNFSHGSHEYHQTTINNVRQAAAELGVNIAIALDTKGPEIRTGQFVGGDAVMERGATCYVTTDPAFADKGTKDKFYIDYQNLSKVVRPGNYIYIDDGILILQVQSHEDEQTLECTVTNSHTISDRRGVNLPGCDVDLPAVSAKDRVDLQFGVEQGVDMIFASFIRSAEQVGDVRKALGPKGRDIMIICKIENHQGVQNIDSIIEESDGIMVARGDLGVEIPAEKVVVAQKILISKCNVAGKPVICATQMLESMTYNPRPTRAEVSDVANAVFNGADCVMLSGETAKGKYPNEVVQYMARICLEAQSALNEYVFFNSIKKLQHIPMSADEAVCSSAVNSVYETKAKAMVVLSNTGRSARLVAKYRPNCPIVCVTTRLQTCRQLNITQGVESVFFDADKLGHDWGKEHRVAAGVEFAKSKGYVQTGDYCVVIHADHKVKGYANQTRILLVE

Assay [8] deals with Pyruvate kinase PKM (Homo sapiens) (UniProt P14618). Put plainly: qHTS Assay for Activators of Human Muscle Pyruvate Kinase (AID 954; active = well fitted curve in the direction sought with a large enough effect, not every such curve was filed as active;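 also: 0% = uninhibited enzyme and -100% = no enzyme or full thiadiazolimine inhibition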). In a few lines: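 ATP production by PKM2 detected via luciferase luminescence after 1 h room-temperature reaction (0.1 nM enzyme, PEP at Km 0.5 mM, ADP 0.1 mM, pH 7.2 imidazole buffer). Inhibition scaled to no-enzyme control; activation referenced to 0.3 nM enzyme wells.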
Chain of Pyruvate kinase PKM (Homo sapiens) (P14618 whole entry, looked up): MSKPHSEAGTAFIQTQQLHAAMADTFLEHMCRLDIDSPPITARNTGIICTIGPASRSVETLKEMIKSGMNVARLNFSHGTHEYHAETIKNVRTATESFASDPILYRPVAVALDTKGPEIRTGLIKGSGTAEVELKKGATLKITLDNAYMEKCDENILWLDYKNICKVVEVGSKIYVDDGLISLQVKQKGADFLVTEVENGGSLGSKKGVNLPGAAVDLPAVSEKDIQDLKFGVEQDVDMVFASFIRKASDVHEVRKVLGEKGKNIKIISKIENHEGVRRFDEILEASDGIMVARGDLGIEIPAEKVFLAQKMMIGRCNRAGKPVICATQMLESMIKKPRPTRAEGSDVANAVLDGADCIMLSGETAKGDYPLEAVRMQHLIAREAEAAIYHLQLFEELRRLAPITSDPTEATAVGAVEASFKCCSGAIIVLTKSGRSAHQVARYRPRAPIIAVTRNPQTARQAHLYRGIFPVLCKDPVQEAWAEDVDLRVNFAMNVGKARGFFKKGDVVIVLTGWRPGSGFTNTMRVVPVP

Assay [9] concerns the target Alpha-galactosidase A (Homo sapiens) (UniProt P06280). Put plainly: Counterscreen for Glucocerebrosidase Inhibitors: qHTS Assay for Human alpha-Galactosidase at pH 4.5 (AID 992; active = well fitted curve in the direction sought with a large enough effect; an effect the other way counts as inactive or inconclusive; also: 0% is about no effect). In a few lines: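 Fluorogenic 1536-well qHTS at pH 4.5 (citrate, Tween-20): 2 nM enzyme, 80 uM 4-MU-alpha-galactoside, 20 min room temperature, NaOH/glycine stop. Titration 0.7 nM to 77 uM, data normalized to no-enzyme and full-activity controls, Hill-fitted AC50.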
A general note: A counterscreen serves to expose hits that act by an unwanted route or on another target.

Assay [10] deals with alpha-glucosidase (Oryza sativa, rice) (UniProt Q653V4). Nature of the assay: Counterscreen for Glucocerebrosidase Inhibitors: qHTS Assay for Rice alpha-Glucosidase at pH 5.0 (AID 997; active = well fitted curve in the direction sought with a large enough effect; an effect the other way counts as inactive or inconclusive;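 also: 0% = full activity with enzyme and -100% = basal without enzyme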). In a few lines: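 Endpoint fluorogenic assay at pH 5.0: compounds (0.7 nM to 77 uM) titrated against 4 nM rice enzyme and 400 uM 4-MU-alpha-glucoside for 20 min at room temperature; NaOH/glycine stop, read ex 365/em 440 nm, Hill-fitted AC50.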

The nature of assay [11]: NFAT Signaling Pathway (AID 444).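 Also: carbachol stimulus at about its EC50 of 1 µM final; % is scaled to controls: 0 for no effect and ±100 for the full control effect.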 The settings on record: Jurkat NFAT-bla M1, carbachol, beta-lactamase ratio, 5 h; at 17.2 µM (top of the series) unless noted. In a few lines:
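Jurkat cells carrying an NFAT-driven β-lactamase reporter and co-transfected muscarinic M1 receptor were treated with compound plus carbachol (1 uM final, an EC50 level) for 5 h at 37 °C. CCF4 loading followed for 1 h at RT; 460/530 nm ratio gave %activity.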

The target in assay [12] is Glucocorticoid receptor (Homo sapiens) (UniProt P04150). Put plainly: GR-GFP Redistribution (AID 450;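 active = compounds whose dose series gives a full or clear partial fitted curve of increased nuclear translocation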; also: potency is read from the fitted curve at half-maximal effect).
Chain of Glucocorticoid receptor (Homo sapiens) (P04150 whole entry, looked up, the tested form may be a part): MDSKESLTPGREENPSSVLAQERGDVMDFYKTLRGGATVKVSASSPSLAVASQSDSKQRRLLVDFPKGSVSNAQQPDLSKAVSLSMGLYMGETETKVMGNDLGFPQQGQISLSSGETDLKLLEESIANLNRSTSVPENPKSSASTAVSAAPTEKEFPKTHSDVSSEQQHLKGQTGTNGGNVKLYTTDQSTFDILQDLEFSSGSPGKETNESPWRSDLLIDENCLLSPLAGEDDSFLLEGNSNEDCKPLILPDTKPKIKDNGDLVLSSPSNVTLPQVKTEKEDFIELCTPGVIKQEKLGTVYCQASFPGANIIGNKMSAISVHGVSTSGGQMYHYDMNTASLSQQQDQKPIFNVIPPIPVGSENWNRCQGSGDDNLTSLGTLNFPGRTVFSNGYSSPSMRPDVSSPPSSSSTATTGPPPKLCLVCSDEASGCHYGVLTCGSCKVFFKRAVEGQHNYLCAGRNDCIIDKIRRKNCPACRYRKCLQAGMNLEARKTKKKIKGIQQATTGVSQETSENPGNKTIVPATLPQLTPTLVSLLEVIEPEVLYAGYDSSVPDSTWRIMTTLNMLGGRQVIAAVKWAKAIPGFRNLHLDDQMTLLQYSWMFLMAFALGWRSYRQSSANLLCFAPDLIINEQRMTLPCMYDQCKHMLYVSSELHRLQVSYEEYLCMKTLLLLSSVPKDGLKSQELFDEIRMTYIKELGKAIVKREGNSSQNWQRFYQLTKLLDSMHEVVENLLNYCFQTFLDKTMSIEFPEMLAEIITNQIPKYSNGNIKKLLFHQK
The target of assay [13] is Mitogen-activated protein kinase 10 (Mus musculus) (UniProt Q61831). Put plainly: JNK3 AlphaScreen Assay (AID 530). The procedure, abridged:
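Biotinylated GST-cJun(1-79) served as substrate for JNK3 in HepG2 lysates stimulated with IL-1beta and TNF-alpha. ATP was 10 uM final, pH 7.6. Ser73 phosphorylation was quantified by AlphaScreen (680 nm excitation).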

Assay [14] addresses Cytochrome P450 3A4 (Homo sapiens) (UniProt P08684). Put plainly: qHTS Assay for Inhibitors and Substrates of Cytochrome P450 3A4 (AID 884; active = well fitted curve in the direction sought with a large enough effect; an effect the other way counts as inactive or inconclusive; also: % is scaled to controls: 0 for no effect and ±100 for the full control effect; nearly all actives have a fitted effect of over 50% in size). In a few lines: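 Luminescent readout of luciferin produced by CYP3A4 (20 nM) dealkylation of Luciferin-PPXE, 25 uM (its KM). NADPH-driven reaction ran 60 min at RT after 10 min compound preincubation; data scaled to 57 uM ketoconazole as 100% inhibition.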

The target in assay [15] is Glucocorticoid receptor (Homo sapiens) (UniProt P04150). Put plainly: GR-EFC Redistribution (AID 451; calls by dose curve; also: potency is read from the fitted curve at half-maximal effect). The following applies: CHO-K1 GR-EFC translocation, beta-gal luminescence, 2 h. The procedure, abridged: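 CHO-K1 cells stably expressing nuclear-localized β-gal enzyme acceptor and GR fused C-terminally to the enzyme donor fragment; ligand-driven nuclear translocation restores β-gal by complementation. Compounds titrated up to 46 uM final, 2 h at 37 °C; luminescence read.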

Chain of 3',5'-cyclic-AMP phosphodiesterase 4B (Homo sapiens) (Q07343 whole entry, looked up): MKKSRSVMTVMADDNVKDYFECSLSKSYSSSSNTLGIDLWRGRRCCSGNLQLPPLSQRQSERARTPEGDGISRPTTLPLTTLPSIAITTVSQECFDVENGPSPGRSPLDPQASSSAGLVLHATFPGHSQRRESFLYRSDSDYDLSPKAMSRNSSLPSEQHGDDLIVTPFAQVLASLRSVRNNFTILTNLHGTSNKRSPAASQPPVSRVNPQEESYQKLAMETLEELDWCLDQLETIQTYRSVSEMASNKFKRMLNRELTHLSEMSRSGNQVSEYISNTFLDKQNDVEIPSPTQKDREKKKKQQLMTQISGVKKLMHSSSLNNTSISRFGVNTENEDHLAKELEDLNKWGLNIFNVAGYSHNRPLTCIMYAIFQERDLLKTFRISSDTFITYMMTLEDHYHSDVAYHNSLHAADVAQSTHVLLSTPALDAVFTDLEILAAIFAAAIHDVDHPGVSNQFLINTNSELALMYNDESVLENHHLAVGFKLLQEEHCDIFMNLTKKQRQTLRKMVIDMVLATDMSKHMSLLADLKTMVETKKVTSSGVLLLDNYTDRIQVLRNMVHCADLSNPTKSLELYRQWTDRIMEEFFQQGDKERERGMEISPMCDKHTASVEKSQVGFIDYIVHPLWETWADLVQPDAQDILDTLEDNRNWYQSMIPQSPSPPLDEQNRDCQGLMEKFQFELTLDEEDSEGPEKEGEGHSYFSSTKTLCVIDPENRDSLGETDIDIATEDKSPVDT
Chain of Alpha-galactosidase A (Homo sapiens) (P06280 whole entry, looked up): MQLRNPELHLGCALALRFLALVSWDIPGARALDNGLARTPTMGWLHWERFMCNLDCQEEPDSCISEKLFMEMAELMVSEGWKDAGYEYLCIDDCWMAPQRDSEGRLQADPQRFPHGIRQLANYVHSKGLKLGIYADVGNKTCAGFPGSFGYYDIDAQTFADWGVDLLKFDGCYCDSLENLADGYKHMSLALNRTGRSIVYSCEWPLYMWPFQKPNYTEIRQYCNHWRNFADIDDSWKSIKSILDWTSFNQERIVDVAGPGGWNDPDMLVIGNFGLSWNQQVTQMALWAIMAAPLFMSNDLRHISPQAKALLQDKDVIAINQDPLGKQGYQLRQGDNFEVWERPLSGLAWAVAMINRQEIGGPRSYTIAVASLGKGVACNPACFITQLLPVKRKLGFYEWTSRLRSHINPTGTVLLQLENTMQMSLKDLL
Chain of Guanine nucleotide-binding protein G(i) subunit alpha-1 (Homo sapiens) (P63096 whole entry, looked up): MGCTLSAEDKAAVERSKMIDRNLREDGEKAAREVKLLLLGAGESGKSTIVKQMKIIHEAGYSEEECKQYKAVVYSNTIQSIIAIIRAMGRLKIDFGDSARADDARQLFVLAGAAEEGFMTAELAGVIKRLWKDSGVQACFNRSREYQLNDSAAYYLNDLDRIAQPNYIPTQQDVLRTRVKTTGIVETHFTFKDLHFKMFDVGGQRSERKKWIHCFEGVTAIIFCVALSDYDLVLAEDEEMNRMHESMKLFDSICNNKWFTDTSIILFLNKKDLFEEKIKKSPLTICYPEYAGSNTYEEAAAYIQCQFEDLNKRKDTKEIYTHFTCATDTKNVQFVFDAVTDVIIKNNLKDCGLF
Chain of Cytochrome P450 3A4 (Homo sapiens) (P08684 whole entry, looked up): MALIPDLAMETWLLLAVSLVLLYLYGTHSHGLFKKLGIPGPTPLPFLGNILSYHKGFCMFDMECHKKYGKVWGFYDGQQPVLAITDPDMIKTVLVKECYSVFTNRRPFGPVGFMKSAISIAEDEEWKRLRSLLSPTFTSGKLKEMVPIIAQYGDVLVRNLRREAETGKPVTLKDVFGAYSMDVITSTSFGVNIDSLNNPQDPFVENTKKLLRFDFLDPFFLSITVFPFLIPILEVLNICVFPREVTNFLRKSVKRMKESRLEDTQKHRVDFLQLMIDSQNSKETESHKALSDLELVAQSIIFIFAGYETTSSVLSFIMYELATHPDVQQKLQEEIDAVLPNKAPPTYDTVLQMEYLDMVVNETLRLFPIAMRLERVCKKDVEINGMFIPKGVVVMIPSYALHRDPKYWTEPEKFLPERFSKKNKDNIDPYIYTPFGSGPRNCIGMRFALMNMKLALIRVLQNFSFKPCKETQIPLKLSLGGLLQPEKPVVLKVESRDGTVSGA

Take `COc1cc2nc(N3CCN(C(=O)[C@H]4COc5ccccc5O4)CC3)nc(N)c2cc1OC`: the activity change, negative = inhibition in assay [1] was -28.6% [at 38 µM]. Also, the Potency entry in [2], in [4], in [6] and in assay [7] was “inactive” in each case. Also, the activity, negative = inhibition in assay [3] was -8.72% [at 38 µM]. Besides, the outcome in assay [5], in assay [8], in [9] and in [10] was inactive.

With `CN1C(=O)C2(N=c3ccccc3=N2)c2ccccc21`, the activity change, negative = inhibition in [1] was 15.2%; in assay [11] it was 25.6%.

With `CCOc1cccc(-c2nn3c(-c4ccco4)nnc3s2)c1`, the activity change, negative = inhibition is -15.5% in assay [1] and -4.59% in [11]. Moreover, the activity, negative = inhibition in [3] is -0.495%.

On to `CC(C)OC(=O)CC1=NC(=O)CS1`, for which the activity change, negative = inhibition is 3.43% in assay [1] and 8.36% in [11]. Moreover, the activity, negative = inhibition in [3] was 9.47%.

Take `COc1cc2nc(N3CC=[N+](C(=O)c4ccco4)CC3)nc(N)c2cc1OC`: in [1], the activity change, negative = inhibition was -19.6% [at 38 µM]. The Potency in assay [2] is 12.6 µM (active); in assay [12], greater than 46 µM. Also, the Potency entry in [13], in [4], in [14] and in [7] was “inactive” each time. Moreover, the compound was classed as inactive in assay [8], in [9] and in [10].

For `Clc1ccc(C(c2ccc(Cl)cc2)n2cc[n+](C[C@@H](OCc3ccc(Cl)cc3Cl)c3ccc(Cl)cc3Cl)c2)cc1`, the activity change, negative = inhibition in assay [1] was -7.48% [at 38 µM]. The results for the Potency in assay [2], in [12] and in assay [15] were 31.6 µM (active), greater than 46 µM and greater than 46 µM, respectively. Moreover, the Potency entry in assay [13], in assay [4] and in [7] was “inactive” throughout. For the same compound, the compound was classed as inactive in [5], in assay [8], in assay [9] and in assay [10].

Regarding `N=C1[C@@H](O)[C@]2(I)c3ccccc3N3C(=N)[C@H](O)[C@@H]4c5ccccc5N1[C@@H]4[C@@H]32`, the activity change, negative = inhibition in assay [1] was 9.35% [at 7.69 µM]. The results for the Potency in assay [2], in [12] and in assay [15] were 2.51 µM (active), greater than 46 µM and greater than 9.22 µM, respectively. The Potency result in assay [4] is “inactive”.

For the compound `Cc1cc(-c2cc(C)c(O)c(C(C)(C)C)c2)cc(C(C)(C)C)c1O`, the activity change, negative = inhibition in assay [1] is -0.717% [at 7.69 µM]; in assay [13] it was -3.71% [at 11.4 µM]. The figures for the Potency in assay [2], in [12] and in [15] were 0.631 µM (active), greater than 46 µM and greater than 9.22 µM, respectively. The activity, negative = inhibition in assay [3] is 14.1% [at 7.69 µM]. Moreover, the Potency entry in assay [4] is “inactive”.

Turning to `O=C1C=C(NCCNc2c(F)c(F)c(CO)c(F)c2F)CCC1`, the figures for the activity change, negative = inhibition in [1] and in assay [11] were -0.699% and -5.54%, respectively. Besides, the activity, negative = inhibition in assay [3] was 2.13%.
